In all, about 48,000 compounds went through this assay and about 13,000 (27%) showed an effect of 50% or more. The list shows a part of the results.
test system: Wolbachia pipientis; experiment: Anti-Wolbachia Cell-Based Screen; type: functional; design: scale not given: in the data most compounds retested in dose-response had high values; conditions: 5 µM

Compound	Percent Effect [%]
CC(C)C(=O)NCC(=O)N(C)C1CCCN(C2Cc3ccccc3C2)C1 (stereo unspecified)	-0.79
Cl.Cl.c1ccc2c(c1)C(NC1CCCC1)CC21CCNCC1 (stereo unspecified)	102.9
CC(OCC1CC1)C(=O)NCc1cccc(CN2CCCC2=O)c1 (stereo unspecified)	3.012
COc1cc(C(C)=O)ccc1OC12CCCN(CC1)C2 (stereo unspecified)	108.8
Cc1cc(C)cc(NS(=O)(=O)c2cc3c(c(C(=O)O)c2)OCCO3)c1	6.571
Fc1cccc(-n2ccc(CN3CCCC3Cn3cccn3)n2)c1 (stereo unspecified)	141.1
CN(c1nccc(-c2cnc3sccn3c2=O)n1)C1CCCCC1	92.84
O=C(C1CCCO1)N1CCCn2c(nnc2Cn2cccc2)C1 (stereo unspecified)	-19.79
Cc1cc(C(=O)N2CCc3ncnc(-c4cnn(C)c4)c3CC2)no1	110.1
Cl.c1cnc2c(c1)cc(C1CCOCC1)n2CCN1CCOCC1	-3.513
CCOCCC(=O)NC(Cc1ccc(C)cc1)c1ccccn1 (stereo unspecified)	30.55
O=C(O)C(F)(F)F.O=C1CC[C@]2(CC[C@@H](NCc3ccc4c(c3)OCO4)CC2)N1	-34.14
Cc1cnn(CCC(=O)N2CCC(Nc3cccnn3)CC2)c1	5.382
Cc1ccc2nc(C)c(C)c(C(=O)N3CCC4(CCO4)CC3)c2c1	-9.053
O=c1ccc2c([nH]1)CCC(NCc1ccncc1)C2 (stereo unspecified)	106.2
Cc1cc(=O)[nH]c(-n2nc(C)c(CCC(=O)NCc3ccco3)c2C)n1	133
CC(=O)c1cn(CC(=O)NC(C(=O)O)C(C)C)c2ccccc12 (stereo unspecified)	-3.053
Cc1nn(C)c(C)c1S(=O)(=O)N(C)Cc1nn(C)c(Cl)c1Cl	-26.42
O=C(c1ccc2c(c1)CCC2)N1CCN(c2ccc(Cl)cn2)CC1	-15.66
CCOc1ccc2c(c1)C=C(C(=O)NC(C)Cn1cccn1)CO2 (stereo unspecified)	15.57
COCC(O)CN1CC(C)(C)CN(C(=O)CCc2ccccc2)CC1=O (stereo unspecified)	110.7
COCC1CC2(CCNCC2)CN1Cc1csc(C)n1.O=C(O)C(F)(F)F.O=C(O)C(F)(F)F (stereo unspecified)	-1.413

Compound	Percent Effect [%]
CNC(=O)Cc1ccc(NC(=O)NCc2nc(C)sc2C)cc1	5.733
O=C(NCCCc1ccncc1)C1CCCN(Cc2ccco2)C1 (stereo unspecified)	21.32
C1CCCN(c2nc(C3CC3)no2)CC1	3.376
O=c1[nH]c2ccccc2cc1CN(Cc1ccccn1)CC1CCCO1 (stereo unspecified)	7.522
CNC(=O)[C@H]1C[C@@H]2CN(S(=O)(=O)c3ccc(C)cc3)C[C@@H]2N1C.O=C(O)C(F)(F)F	-6.65
Cn1cc(CN2CC3(CCN(C(=O)c4ccoc4)C3)C2)cn1	3.005
Cc1noc(C)c1CN1CCC2(CC1)C(c1ccccc1)CC(=O)N2C.O=C(O)C(F)(F)F (stereo unspecified)	90.48
O=S1(=O)CCC(S(=O)(=O)c2cccc(S(=O)(=O)N3CCOCC3)c2)C1 (stereo unspecified)	94.82
CCn1cc(S(=O)(=O)Nc2ccc3[nH]c(C4CCC4)nc3c2)cn1	-33.9
CCc1cc(N[C@@H]2C[C@H]3CC[C@@H]2C3)n2nccc2n1	3.761
O=C(c1nc2c(s1)CCCN2CC1CC1)N1CCCC1	21.73
COc1cccc(CNC(=O)c2nc3c(o2)CN(S(C)(=O)=O)C3)c1	-11.41
CN(c1ccc(CNc2ccc(Cl)cn2)cc1)S(C)(=O)=O	3.879
Cc1nn(C)cc1C(C)Nc1ncnc2sccc12 (stereo unspecified)	-14.94
CC(C)C(=O)N1CCN(CC(O)c2cc(Cl)ccc2Cl)CC1 (stereo unspecified)	10.47
CCn1cc2c(n1)C(COC)CN(Cc1ccoc1)C2 (stereo unspecified)	-1.069
CC(C)CN1C(=O)c2ccc(C(=O)NCCc3c[nH]cn3)cc2C1=O	4.031
Cc1nc(CN2CCCN(C(=O)c3sccc3C#N)CC2)cs1	111.7
Cc1noc(C)c1CN1CC2(CCN(C(=O)c3c[nH]cn3)C2)CC1=O (stereo unspecified)	-8.686
CC(=O)NC[C@H]1COCc2nc3c(C)cccc3n21	4.229
COc1ccccc1CN1CC(O)CN(C(=O)OCC(C)C)CC1=O (stereo unspecified)	126.7
CCOCc1nn(CC2CC2)c2c1CN(Cc1cccs1)CC2.O=C(O)C(F)(F)F.O=C(O)C(F)(F)F	105

Compound	Percent Effect [%]
c1ccc(OCc2noc(CN3CCC(N4CCSCC4)CC3)n2)cc1	-5.795
CCSCCC(=O)Nc1ncn(Cc2cccnc2)n1	-3.764
Cc1cccc(N2CCc3ncnc(C4CC4)c3CC2)n1.O=C(O)C(F)(F)F	-0.7923
O=C(NCCSC1CCCC1)c1ccc(F)cc1F	11.89
c1ccc2c3c([nH]c2c1)CN(Cc1cc2n(n1)CCNC2)CC3	-25.6
Cc1cccc2sc(NC(=O)CN3CCCC4(CC3)CNC(=O)O4)nc12 (stereo unspecified)	-7.394
O=C(NCCc1ccn(-c2ccc(F)cc2)n1)C1CCCO1 (stereo unspecified)	-8.284
Cc1cc(N[C@@H](CO)c2ccccc2)n2nc(C)c(C)c2n1	-10.16
N#CC(NC(=O)CCC(=O)NC1CCCC1)c1ccc(F)cc1F (stereo unspecified)	-15.9
OC(CN1CCC(c2ccn[nH]2)CC1)c1ccccc1F (stereo unspecified)	96.43
CCn1cc(CN2CCN(Cc3cc(C)cc(C)c3)C(=O)C2)cc1C#N	-8.463
Cc1c(Cl)cccc1NC(=O)CN(Cc1cccnc1)C(C)C	-4.468
FC(F)(F)c1cc(C2CCCN(Cc3ccncc3)C2)n[nH]1 (stereo unspecified)	-5.824
Cc1cc(CN2CCN(C(=O)CCc3cccc(F)c3F)CC2)on1	-11.44
Cc1nn(C)c(C)c1CN(C)S(=O)(=O)c1c(C)n[nH]c1C	32.27
CN1CCc2ncc(CNC(=O)c3cccn3C)n2CC1.O=C(O)C(F)(F)F	-7.758
O=S1(=O)COCCN1Cc1ccc(F)c(C(F)(F)F)c1	116.1
CN(CC1CC1)c1ccc2ccc(C(=O)NC3CCCCC3)cn12	118
Cc1cc(C(=O)N2CC[C@@H]3CO[C@@H](CN4CCCC4)[C@@H]3C2)no1	-4.858
CC(C)CNc1nc2c(cc1C(=O)NCC1CC1)CCNCC2	3.893
O=C(Nc1ccccc1Oc1cccc(F)c1)NC1CCS(=O)(=O)C1 (stereo unspecified)	9.337
COC[C@@]12CC[C@@H](N3CCOCC3)C[C@H]1CCN(c1ccc(Cl)cn1)C2	-5.579

— ChEMBL document CHEMBL3988442, “University of Dundee, Small-Polar-MMV Screening Library” (2021)
